Test results reported in ChEMBL document CHEMBL1157539, “Thousands of chemical starting points for antimalarial lead identification” (Nature, 2010).

System: Plasmodium falciparum
Experiment: GSK_TCMDC: Inhibition of Plasmodium falciparum 3D7 in whole red blood cells, using parasite LDH activity as an index of growth. Test compounds present at 2uM
Type: functional

Inhibition, 89%:
O=C(Nc1ccc(-c2nc3ccccc3[nH]2)cc1)c1cccc(S(=O)(=O)N2CCOCC2)c1

Inhibition, 99%:
CC(O)C1CCCCN1C(=O)c1cccc(-c2cccc(-c3nc4ccccc4[nH]3)c2)c1 (stereo not given)
COc1nc2c(CCN3CCC(NCc4ccc5c(n4)NC(=O)CO5)CC3)c(Cl)cnc2cc1F.Cl
COc1cc(C(=O)NC2CC(C)(C)NC(C)(C)C2)ccc1-c1cc2cc(Cl)c(Cl)cc2[nH]1.O=C(O)C(F)(F)F
O=C(Nc1ccccc1)Nc1cccc(-c2cccc(-c3nc4cc(F)ccc4[nH]3)c2)c1
COc1c(CCNCCCCNCCc2cc(Cl)c3ccccc3c2OC)cc(Cl)c2ccccc12.CS(=O)(=O)O
Cc1nc(-c2cccc(Nc3ccnc4cc(-c5nccs5)ccc34)c2)no1.Cl
CCn1cc(C=C2Oc3c(ccc(O)c3CN3CCCCC3)C2=O)c2cc(OC)ccc21

Inhibition, 93%:
Oc1cc(NCc2ccccc2NCc2ccc(Cl)c(Cl)c2)nc2ccccc12

Inhibition, 100%:
COc1cc(NC(=O)c2sc(-c3ccc(Cl)cc3)cc2NC(=O)N2CCCC2)ccc1OCCN1CCCC1
O=C(Nc1ccc(CCNCCCc2ccccc2)cc1)Nc1ccc(Cl)c(Cl)c1
CCN(CC)CCN(Cc1ccc(-c2ccc(C(F)(F)F)cc2)cc1)C(=O)Cn1c(CCc2cccc(F)c2F)nc(=O)c2cc(F)c(F)cc21.O=C(O)C(O)C(O)C(=O)O
COc1ccc(CN(C)CCCc2ccc(NC(=O)c3cccc4c(=O)c5cccc(F)c5[nH]c34)cc2)cc1OC
Cc1nnc2c(NC(=O)NC3CCCC3)cc3cc(-c4ccc(CN(C)C)cc4)ccc3n12
Cn1c(NC2CCN(CC3CCN(C(=O)/C=C/c4ccc(Cl)c(Cl)c4)CC3)CC2)nc2ccccc21
Cc1nc2c(s1)c(=O)cc(CCc1cccc(F)c1F)n2CC(=O)N(Cc1ccc(-c2ccc(C(F)(F)F)cc2)cc1)C1CCN(C(C)C)CC1.O=C(O)C(O)C(O)C(=O)O
CC(Cc1ccc(NC(=O)COc2ccc(CC(C)NCCc3cccc(Cl)c3)cc2)cc1)NCCc1cccc(Cl)c1 (stereo not given)
c1ccc(Oc2ccc(Nc3ccnc4cc(-c5csc(CNCCN6CCOCC6)n5)ccc34)cc2)cc1
Cc1cc(Nc2ccc(O)cc2)nc2cc(O)ccc12.Cl
Cc1c[nH]c(CCNC(=O)c2cc(-c3ccc(Cl)cc3)cs2)n1

Inhibition, 87%:
CC1CCC(C[C@@H](C(=O)N[C@@H](CCC(=O)N2CCCCC2)C(=O)Nc2nccs2)[C@H](C(C)C)N(O)C=O)CC1 (stereo not given in full)
Cc1cc(NC(=O)c2ccc(S(=O)(=O)N(Cc3ccccc3)C(C)C)cc2)no1

Inhibition, 85%:
CN(c1ccc(NC(=O)c2cccc(F)c2)cc1)C1CCCN(Cc2cccc(O)c2)C1.O=C(O)C(F)(F)F (stereo not given)

Inhibition, 95%:
O=C(Nc1ccc(C(=O)N2CCN(CCN3CCN(c4cccc(C(F)(F)F)c4)CC3)CC2)cc1)c1ccc(OC(F)(F)F)cc1
Br.N=C1N=C(N)NC2(CCCCC2)N1OCCCOc1cccc2ccccc12
Br.CC1(C)NC(N)=NC(=N)N1OCCCCOc1ccccc1

Inhibition, 91%:
O=C(NC1CCCC1)c1ccc(N2CCC(NCc3cc4cc(Cl)ccc4[nH]3)CC2)cc1

Inhibition, 94%:
Cc1ccc(F)c(OCC2CCN(c3ccc(C(=O)NC4CC4)cn3)CC2)c1

Inhibition, 97%:
O=C(Nc1ccccc1-c1nc2ccccc2s1)C(Cl)(Cl)Cl
Cc1nc2ccc3ccc(CNc4ccc(C(=O)N[C@@H](CCC(=O)O)C(=O)N[C@@H](Cc5cccs5)C(=O)O)c(F)c4)cc3c2c(=O)[nH]1
CCNc1cc(C(=O)N[C@@H](Cc2ccccc2)[C@H](O)CNC2(CC)CC2)cc(N2CCCCS2(=O)=O)c1.Cl

Inhibition, 98%:
COc1cccc(CNC[C@@H](O)[C@H](Cc2ccccc2)NC(=O)c2cc3c4c(c2)c(C(C)C)cn4CCS(=O)(=O)N3C)c1.O=CO
N=C1NC(c2ccccc2)(c2ccccc2)C(=O)N1CC=Cc1ccccc1.O=C(O)C(F)(F)F
Cl.Nc1cccc(C=CC(=O)N=c2cc[nH]c3ccccc23)c1
CCN(CC)CCN(Cc1ccc(-c2ccc(C(F)(F)F)cc2)cc1)C(=O)Cn1c(CCc2cccc(F)c2F)nc(=O)c2ccc(F)cc21.O=C(O)C(O)C(O)C(=O)O

Inhibition, 96%:
COc1ccc(NC2=C(c3ccccc3)C(=O)c3ccccc32)cn1
CC(Nc1ccnc2cc(Cl)ccc12)c1ccc(S(N)(=O)=O)cc1 (stereo not given)
COc1cccc2cc(C(=O)N[C@@H](CC(C)C)C(=O)N[C@H](C=NN3CCOC3=O)Cc3ccccc3)oc12

Inhibition, 92%:
Oc1ccccc1CN(CCCN(Cc1ccccn1)Cc1ccccc1O)Cc1ccccn1
C#CCN(Cc1cc2c(=O)[nH]c(N)nc2cc1C)c1ccc(C(=O)N[C@@H](CCC(=O)O)C(=O)O)cc1
